RmlCD inh mix = inhibitors of RmlC and RmlD coupled enzymes; RmlC/RmlD coupled enzyme inhibition, 384-well mixture HTS; inhibition, % at 5.5 µM; actives 0.39% (n = 110,000); in the data active = inhibition above about 30%, passing the limit was not always enough
HIV RNase H inh-1 = blocks HIV-1 RNase H cleavage of RNA/DNA duplex; P04585; RT-RNase H RNA/DNA duplex cleavage, fluorescence; inhibition, % at 10 µM; actives 1.9% (n = 65,000); in the data active = inhibition above about 50%
HIV RNase H inh-2 = confirmation of HIV-1 reverse transcriptase RNase H inhibitors. inhibition, % at 10 µM. actives 39% (n = 1,000). shares compounds with HIV RNase H inh-1. Recombinant RT RNase H, fluorescent RNA/DNA duplex cleavage; in the data active = inhibition above about 48%
Of the large screens only hits and unclear results are named; the others gave an inactive call (follow-up assays come after a bar, where shown). The entries come from a sample that favours hits as a whole.

CCOC(=O)CSC1=C(C#N)C(c2ccccc2)C(C(C)=O)=C(C)N1 (stereo not given)	none
CCCCC[C@H](O)/C=C/[C@H]1[C@H](O)CC(=O)[C@@H]1CCCCCCC(=O)O	none (no result: HIV RNase H inh-1)
Clc1ccccc1/C=N/c1cc(-c2ccccc2)nn1-c1ccccc1	none (no result: HIV RNase H inh-1)
O=S(=O)(c1ccccc1)c1nc(-c2ccccc2)oc1N1CCCCC1	none (no result: HIV RNase H inh-1)
N#Cc1cc(-c2ccccc2)nn1-c1ccccc1	HIV RNase H inh-1 91 | HIV RNase H inh-2 56
Cc1c(Cl)c(-c2n[nH]c(=S)n2-c2ccc(F)cc2)nn1C	none (no result: HIV RNase H inh-1)
Nc1nc(SCC(=O)Nc2ccccc2Sc2ccccc2)n[nH]1	none (no result: HIV RNase H inh-1)
COC(=O)c1ccc(NC(=O)CSc2nnc(COc3ccc4c(c3)CCCC4)o2)cc1	HIV RNase H inh-1 74.9 | HIV RNase H inh-2 inactive
COC(CNc1cc(=O)oc2ccccc12)OC	none (no result: HIV RNase H inh-1)
COc1cccc(-c2cc(C(=O)Nc3ccc(OC)c(OC)c3)no2)c1	none
CCCC(C)C1C(C#N)=C(N)Oc2cc(C)oc(=O)c21 (stereo not given)	none (no result: RmlCD inh mix)
OCCn1nc2c3ccccc3nc-2n(-c2ccccc2)c1=S	HIV RNase H inh-1 89 | HIV RNase H inh-2 inactive
Cn1c(N2CCOCC2)nc(-c2ccccc2)c1-c1ccccc1	none
Cc1cc(C)nc(SCc2nc3nc(C)cc(C)n3c2Br)n1	none (no result: HIV RNase H inh-1)
COc1ccc(NCc2cc3cc(OC)ccc3[nH]c2=O)cc1	HIV RNase H inh-1 55.9 | HIV RNase H inh-2 inactive
CCCOc1ccc(N2C(=O)CC(N(O)c3ccccc3)C2=O)cc1 (stereo not given)	none
CCOC(=O)Cc1csc(NC(=O)c2cccc(N3C(=O)CCC3=O)c2)n1	none
CCC(C)(C(=O)NC1CCCC1)N(C(=O)c1ccccn1)c1ccccc1 (stereo not given)	none
Cc1c(Cl)cccc1NC(=S)NN1CCOCC1	none (no result: HIV RNase H inh-1)
COc1cccc(-n2nnnc2SCC(=O)Nc2ccc(C(C)=O)cc2)c1	none (no result: HIV RNase H inh-1)
CCCCC[C@H](O)/C=C/[C@H]1C=CC(=O)[C@@H]1C/C=C\CCCC(=O)O	HIV RNase H inh-1 77 | HIV RNase H inh-2 67
O=C(Nc1ccc(N2C(=O)C3C4C=CC(C4)C3C2=O)cc1)Nc1cccnc1 (stereo not given)	none
COc1ccc(OC)c2sc(N3CCN(c4ccccc4)CC3)nc12	HIV RNase H inh-1 75 | HIV RNase H inh-2 inactive
Cc1ccc(-c2nnc(SCC(=O)N3CC(C)CC(C)C3)o2)cc1C (stereo not given)	none
CCN1CCN(C(=O)C2CCC(CNS(=O)(=O)c3ccccc3)CC2)CC1 (stereo not given)	none (no result: HIV RNase H inh-1)
CCC(=O)Oc1ccc2c(C)c(Cl)c(=O)oc2c1	RmlCD inh mix active
CC(=O)C1=C(O)C=C(c2ccco2)CC1c1ccco1 (stereo not given)	none
O=C(COc1cc(Cl)ccc1Cl)Nc1nnc(CC(=O)N2CCOCC2)s1	HIV RNase H inh-1 80 | HIV RNase H inh-2 inactive
Cc1ccc2cc(CCNC(=O)c3ccco3)c(=O)[nH]c2c1	none
CC(=O)Nc1ccc(S(=O)(=O)N2CCN(C(=O)c3cccnc3)CC2)cc1	none (no result: HIV RNase H inh-1)
CCOC(=O)c1cccc(NC(=O)CN(c2ccc(C)cc2)S(=O)(=O)c2c(C)n[nH]c2C)c1	none
CCc1ccc2[nH]c(=O)c(CN(Cc3ccc4c(c3)OCO4)C(=O)c3ccco3)cc2c1	HIV RNase H inh-1 58 | HIV RNase H inh-2 inactive
Cc1cc(=O)[nH]c(SCC(=O)O)c1C#N	none (no result: HIV RNase H inh-1)
N#CC1=C(N)SC(N)=C(C#N)C1c1c(Cl)cccc1Cl	none
COc1ccc(OC)c(S(=O)(=O)N2CCC(C(=O)N3CCc4ccccc4C3)CC2)c1	none
Clc1ccc(C(c2nnnn2C2CCCC2)N2CCSCC2)cc1 (stereo not given)	none
CN(C)C=Nc1ncc2c([nH]c3ccccc32)c1C#N	none (no result: RmlCD inh mix)
CN1CCN(C(=O)c2ccc(-n3cccc3)cc2)CC1	none (no result: HIV RNase H inh-1)
Cc1nc(-c2cccc(S(=O)(=O)N3CC(C)OC(C)C3)c2)cs1 (stereo not given)	none
CCOC(=O)CN1C(=O)N[C@@H](c2cccc(C(F)(F)F)c2)[C@H](C(C)=O)[C@H]1C	none (no result: HIV RNase H inh-1)
COC(=O)c1ccc(N2CCOCC2)c(NC(=O)Nc2cccc(OC)c2)c1	HIV RNase H inh-1 87.2 | HIV RNase H inh-2 inactive
c1ccc2c(c1)[nH]c1nc(SCCN3CCOCC3)nnc12	HIV RNase H inh-1 82.7 | HIV RNase H inh-2 inactive
COc1ccc(CN2CCCC2C(=O)Nc2ccc(OC)c(OC)c2)cc1OC (stereo not given)	none
O=c1[nH]c2cc3c(cc2cc1C(c1nnnn1C1CCCC1)N1CCSCC1)OCCO3 (stereo not given)	HIV RNase H inh-1 60.6 (no result: RmlCD inh mix) | HIV RNase H inh-2 inactive
CC(C)(C)c1ccc(C(=O)Nc2nonc2-c2nc3ccccc3[nH]2)cc1	HIV RNase H inh-1 60 | HIV RNase H inh-2 inconclusive
CC1(C)CC(=O)C2=C(C1)OC(N)=C(C#N)C2C#Cc1ccccc1 (stereo not given)	HIV RNase H inh-1 60 | HIV RNase H inh-2 inactive
CCOC(=O)c1c(NC(=O)CSc2nnc(C)s2)sc2c1CCCCC2	none (no result: HIV RNase H inh-1)
Cc1nc(N)sc1-c1csc(Nc2ccccc2)n1	none
COc1ccccc1-c1nnc(Sc2nc([N+](=O)[O-])nn2C)o1	none (no result: HIV RNase H inh-1)
CCOC(=O)c1c(NC(=O)c2nn(CC)cc2Br)sc2c1CCCCC2	HIV RNase H inh-1 88.5 | HIV RNase H inh-2 inactive
COc1ccc(Cl)cc1N1CC(c2nc3ccccc3[nH]2)CC1=O (stereo not given)	none
O=C1CC(c2ccco2)Cc2nc(Nc3nc(-c4ccccc4)c4ccccc4n3)ncc21 (stereo not given)	HIV RNase H inh-1 73.5 (no result: RmlCD inh mix) | HIV RNase H inh-2 66.3
C=CCNC(=O)c1c(N)n(-c2ccc3c(c2)OCO3)c2nc3ccccc3nc12	HIV RNase H inh-1 57.1 | HIV RNase H inh-2 53.9
CCCN(CCC)CC(=O)Nc1cccc2c1OCO2	none (no result: HIV RNase H inh-1)
CC(C)Cn1c(N)c(C(=O)COC(=O)c2cc(-c3ccco3)nc3ccccc23)c(=O)n(C)c1=O	HIV RNase H inh-1 86.4 (no result: RmlCD inh mix) | HIV RNase H inh-2 inconclusive
O=C(COc1ccc(Cl)cc1)Nc1ccccc1C(=O)NCc1ccco1	none
O=S(=O)(NC1CCCCC1)c1ccc(Cl)s1	none
CC(C)c1ccc(-c2c(C#N)c(N)nc(SCC(=O)N3CCCCCC3)c2C#N)cc1	none (no result: HIV RNase H inh-1)
CC1Sc2ccccc2N(CC(=O)N(C(C)C)C(C)C)C1=O (stereo not given)	none (no result: HIV RNase H inh-1)
Cc1ccc(NC(=O)c2ccc(Cn3cc(Br)cn3)o2)cc1	none (no result: HIV RNase H inh-1)
CCOC(=O)c1c(NC(=O)c2ccc(-n3cnnn3)cc2)sc2c1CCCC2	HIV RNase H inh-1 85.7 (no result: RmlCD inh mix) | HIV RNase H inh-2 96.4
CC(C)Cn1c(N)c(C(=O)COC(=O)c2cc(-c3ccccc3)nc3ccccc23)c(=O)n(C)c1=O	none (no result: HIV RNase H inh-1)
COc1ccc(NCc2nnc(SCC(=O)c3ccc(OC)cc3)o2)cc1	none (no result: HIV RNase H inh-1)
CCCC(=O)Nc1cc(C)c2c(=O)oc3ccccc3c2n1	none
O=C(/N=C1\NC(=O)C(F)(C(F)(F)F)S1)NC1CCCCC1 (stereo not given)	HIV RNase H inh-1 86.7 | HIV RNase H inh-2 inactive
COc1cccc(N=Cc2ccc(O)cc2O)c1	HIV RNase H inh-1 53.4
CSc1ccc(NC(=O)NCCCN2CCN(c3ccccc3F)CC2)cc1	HIV RNase H inh-1 53 | HIV RNase H inh-2 inactive
CCN(CC(=O)N1CCc2ccccc2C1)S(=O)(=O)c1ccc2ccccc2c1	none (no result: HIV RNase H inh-1)
Cc1ccc2nc(NC(=O)CN(C)S(=O)(=O)c3cccc4nsnc34)sc2c1	HIV RNase H inh-1 50.5 | HIV RNase H inh-2 inactive
Cc1ccc(-c2c3c([nH]c(=S)c2C#N)CCCC3)o1	HIV RNase H inh-1 87 | HIV RNase H inh-2 inactive
